According to PubChem BioAssay (NCATS):
Records with an inconclusive call do not appear. Calls of active or inactive are those of the source. Calls follow the shape of the dose curve; as a rule, active = well fitted curve in the direction sought with a large enough effect; inconclusive = small, poorly fitted or top-dose-only effect, or another doubt; inactive = no such curve, though single readings can be large; an effect the other way counts as inactive or inconclusive.

How the values were obtained:
HEK293 = assay: Cytotoxic Profiling of Annotated Libraries Using Quantitative High-Throughput Screening (AID 1296008); details: Five cell lines viability, CellTiter-Glo ATP luminescence, 48-72 h; max response: hits give low values; also: nearly all actives have a fitted effect of over 60% in size
Method in brief: (§1)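 Compounds were pin-transferred onto cells and incubated 48 or 72 hr at 37 degree Celsius, 95% humidity. CellTiter-Glo was added, plates sat 10 min at room temperature, then ATP-coupled luminescence was imaged as the viability read-out.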

HaCat = assay: as above; details: Five cell lines viability, CellTiter-Glo ATP luminescence, 48-72 h; max response: hits give low values
Method in brief: as §1

KB-3-1 = assay: as above; details: Five cell lines viability, CellTiter-Glo ATP luminescence, 48-72 h; max response: hits give low values
Method in brief: as §1

NIH3T3 = assay: as above; details: Five cell lines viability, CellTiter-Glo ATP luminescence, 48-72 h; max response: hits give low values
Method in brief: as §1

C33A = assay: Primary qHTS to identify gynecologic anti-cancer compounds using libraries of approved drugs and bioactive compounds (AID 1345084); details: Gynecologic cancer cell panel viability, ATPlite luminescence, 48 h; series mostly up to 57.5 µM; also: nearly all actives have a fitted effect of over 55% in size
Method in brief: (§2)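 Cells, 1,000 per well, were allowed to settle for 16 h at 37 C before compound addition. Five concentrations were tested for 48 h, and viability was read by ATPlite luminescence after 15 min at room temperature.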

CAOV3 = assay: as above; details: Gynecologic cancer cell panel viability, ATPlite luminescence, 48 h; series mostly up to 57.5 µM
Method in brief: as §2

CASKI = assay: as above; details: Gynecologic cancer cell panel viability, ATPlite luminescence, 48 h; series mostly up to 57.5 µM
Method in brief: as §2

Es-2 = assay: as above; details: Gynecologic cancer cell panel viability, ATPlite luminescence, 48 h; series mostly up to 57.5 µM
Method in brief: as §2

HeLa = assay: as above; details: Gynecologic cancer cell panel viability, ATPlite luminescence, 48 h; series mostly up to 57.5 µM
Method in brief: as §2

Hek293T = assay: as above; details: Gynecologic cancer cell panel viability, ATPlite luminescence, 48 h, control line for the selectivity index; series mostly up to 57.5 µM
Method in brief: as §2

JEG-3 = assay: as above; details: Gynecologic cancer cell panel viability, ATPlite luminescence, 48 h; series mostly up to 57.5 µM
Method in brief: as §2
% is scaled to controls: 0 for no effect and ±100 for the full control effect.

COC(=O)C1=CO[C@@H](O[C@@H]2O[C@H](CO)[C@@H](O)[C@H](O)[C@H]2O)[C@@H]2[C@@](C)(O)[C@@H](OC(=O)/C=C/c3ccc(O)cc3)C[C@]12O
inactive: max response (HEK293) 3.54% | max response (HaCat) 1.25% | max response (KB-3-1) 0.0331% | max response (NIH3T3) 2.33% | Potency (C33A) | Potency (CAOV3) | Potency (CASKI) | Potency (Es-2) | Potency (HeLa) | Potency (Hek293T) | Potency (JEG-3)

CC1=C2C[C@H]3O[C@@]3(C)CCC3O[C@@]3(C)C[C@@]2(O)OC1=O (some centres not stated)
inactive: max response (HEK293) -4.05% | max response (HaCat) -4.97% | outcome (KB-3-1) | max response (NIH3T3) 2.41% | Potency (C33A) | Potency (CAOV3) | Potency (CASKI) | Potency (Es-2) | Potency (HeLa) | Potency (Hek293T) | Potency (JEG-3)

O=C(O)C(O[C@@H]1O[C@H](CO[C@@H]2O[C@H](CO)[C@@H](O)[C@H](O)[C@H]2O)[C@@H](O)[C@H](O)[C@H]1O)c1ccccc1 (some centres not stated)
inactive: max response (HEK293) -7.94% | max response (HaCat) -3.34% | max response (KB-3-1) 7.09% | max response (NIH3T3) 1.38% | Potency (C33A) | Potency (CAOV3) | Potency (CASKI) | Potency (Es-2) | Potency (HeLa) | Potency (Hek293T) | Potency (JEG-3)

CCc1c(-c2ccccc2)c(-c2ccccc2)nn1-c1ccccc1-c1cccc(OCC(=O)O)c1
inactive: max response (HEK293) -14.2% | max response (HaCat) -10.2% | outcome (KB-3-1) | max response (NIH3T3) 0.468% | Potency (C33A) | Potency (CAOV3) | Potency (CASKI) | Potency (Es-2) | Potency (HeLa) | Potency (Hek293T) | Potency (JEG-3)

CC(=O)OC1C(OC(=O)c2ccccc2)C2C(C)(C)CC(=O)CC2(C)C23CCC(C)(C2)C(O)CC13 (configuration not stated)
inactive: max response (HEK293) -15.7% | max response (HaCat) 1.97% | max response (KB-3-1) -13.9% | max response (NIH3T3) -5.55% | Potency (C33A) | Potency (CAOV3) | Potency (CASKI) | Potency (Es-2) | Potency (HeLa) | Potency (Hek293T) | Potency (JEG-3)

C[C@@H]1O[C@@H](O[C@@H]2CO[C@@H](O[C@H]3CC[C@@]4(C)C(CC[C@]5(C)C4CC=C4[C@@H]6CC(C)(C)CC[C@]6(C(=O)O[C@@H]6O[C@H](CO)[C@@H](O)[C@H](O)[C@H]6O)CC[C@]45C)[C@]3(C)CO)[C@H](O)[C@H]2O[C@@H]2O[C@H](CO)[C@@H](O)[C@H](O)[C@H]2O)[C@H](O)[C@H](O)[C@H]1O (some centres not stated)
inactive: max response (HEK293) 1.34% | max response (HaCat) -0.513% | outcome (KB-3-1) | max response (NIH3T3) 2.94% | activity change, negative = cytotoxicity (C33A) 16.4% [at 11.6 µM] | activity change, negative = cytotoxicity (CAOV3) 15.5% [at 11.6 µM] | activity change, negative = cytotoxicity (CASKI) 3.56% [at 11.6 µM] | activity change, negative = cytotoxicity (Es-2) 19.8% [at 11.6 µM] | activity change, negative = cytotoxicity (HeLa) -1.12% [at 11.6 µM] | activity change, negative = cytotoxicity (Hek293T) -12.7% [at 11.6 µM] | activity change, negative = cytotoxicity (JEG-3) -4.12% [at 11.6 µM]

CC(C)c1cc2c(c(O)c1O)[C@@]13CCCC(C)(C)[C@@H]1[C@H](OC3=O)C2=O
inactive: max response (HEK293) -6.57% | max response (HaCat) -2.13% | max response (KB-3-1) -17.1% | max response (NIH3T3) 3.28% | Potency (C33A) | Potency (CAOV3) | Potency (CASKI) | Potency (Es-2) | Potency (HeLa) | Potency (Hek293T) | Potency (JEG-3)

O=C(O)COCCN1CCN([C@H](c2ccccc2)c2ccc(Cl)cc2)CC1
inactive: max response (HEK293) -2.41% | max response (HaCat) -30.6% | max response (KB-3-1) 0.104% | max response (NIH3T3) 0.14% | Potency (C33A) | Potency (CAOV3) | Potency (CASKI) | Potency (Es-2) | Potency (HeLa) | Potency (Hek293T) | Potency (JEG-3)

C=C[C@@](C)(O)CC/C=C(\C)C(=O)O[C@@H]1[C@@H]2O[C@]2(C)[C@H]2[C@H](O[C@@H]3O[C@H](CO)[C@@H](O)[C@H](O)[C@H]3O)OC=C[C@@]12O
inactive: max response (HEK293) 0.966% | max response (HaCat) -5.52% | max response (KB-3-1) -1.11% | max response (NIH3T3) 1.5% | Potency (C33A) | Potency (CAOV3) | Potency (CASKI) | Potency (Es-2) | Potency (HeLa) | Potency (Hek293T) | Potency (JEG-3)

C[C@H]1CC[C@@]2(OC1)O[C@H]1CC3C4CC[C@H]5C[C@@H](O)[C@H](O)C[C@]5(C)C4=CC(=O)[C@]3(C)[C@H]1[C@@H]2C (some centres not stated)
inactive: max response (HEK293) -6.34% | max response (HaCat) -0.134% | max response (KB-3-1) 0.923% | max response (NIH3T3) -10.8% | Potency (C33A) | Potency (CAOV3) | Potency (CASKI) | Potency (Es-2) | Potency (HeLa) | Potency (Hek293T) | Potency (JEG-3)

C[C@@H]1O[C@@H](OC[C@H]2O[C@@H](Oc3cc(O)cc4c3C(=O)C(O)(Cc3ccc(O)cc3)O4)[C@H](O)[C@@H](O)[C@@H]2O)[C@H](O)[C@H](O)[C@H]1O (some centres not stated)
inactive: max response (HEK293) 1.44% | max response (HaCat) -8.78% | max response (KB-3-1) 8.25% | max response (NIH3T3) 2.04% | Potency (C33A) | Potency (CAOV3) | Potency (CASKI) | Potency (Es-2) | Potency (HeLa) | Potency (Hek293T) | Potency (JEG-3)

COc1ccc(-c2ccc(-c3cn(C(=O)N4CCCCC4c4ccccc4)nn3)cc2)cc1 (configuration not stated)
inactive: max response (HEK293) 1.03% | max response (HaCat) -8.43% | max response (KB-3-1) -8.19% | max response (NIH3T3) 1.57% | Potency (C33A) | Potency (CAOV3) | Potency (CASKI) | Potency (Es-2) | Potency (HeLa) | Potency (Hek293T) | Potency (JEG-3)
